The values that follow come from PubChem BioAssay (NCATS).

Records with an inconclusive call do not appear. Values without a mark were called inactive. Calls of active or inactive are those of the source. The call rests on the fitted dose curve; in most records, active means well fitted curve in the direction sought with a large enough effect; inconclusive means small, poorly fitted or top-dose-only effect, or another doubt; inactive means no such curve, though single readings can be large; an effect the other way counts as inactive or inconclusive.

The nature of test [1]: qHTS of pediatric cancer cell lines to identify multiple opportunities for drug repurposing: Primary screen for A673 cells (AID 1347092). Further: nearly all actives have a fitted effect of over 45% in size. Further: potency means the concentration at half of the fitted maximal effect. Put shortly: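 Luminescence from CellTiter-Glo, taken after 15 min at room temperature, served as the proxy for metabolically active cells following 48 h treatment. Both potency and efficacy were taken from curves fitted to the titration data.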
A general note: In qHTS, concentration-response curves come from the screen itself.

Test [2] can be described thus: qHTS of pediatric cancer cell lines to identify multiple opportunities for drug repurposing: Primary screen for SK-N-MC cells (AID 1347093). Further: potency means the concentration at half of the fitted maximal effect. In short, it runs like this: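 Metabolically active cells were quantified by ATP-dependent luminescence (CellTiter-Glo, 15 min at room temperature) following 48 h treatment. Cells had been plated at 500-1,000 per well and settled for 5 h beforehand.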

Test [3] can be described thus: qHTS of pediatric cancer cell lines to identify multiple opportunities for drug repurposing: Primary screen for BT-37 cells (AID 1347094). Further: potency means the concentration at half of the fitted maximal effect. Put shortly:
(§1)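 Readout: CellTiter-Glo luminescence, 48 h treatment. Controls DMSO (neutral) and bortezomib 2.3 µM final (positive). Potency and efficacy taken from primary-screen concentration-response curves.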

Test [4] can be described thus: qHTS of pediatric cancer cell lines to identify multiple opportunities for drug repurposing: Primary screen for NB-EBc1 cells (AID 1347095). Put shortly: as §1
Test [5] can be described thus: qHTS of pediatric cancer cell lines to identify multiple opportunities for drug repurposing: Primary screen for U-2 OS cells (AID 1347096). Further: nearly all actives have a fitted effect of over 50% in size. Further: potency means the concentration at half of the fitted maximal effect. In short, it runs like this: (§2)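 Viability after 48 h compound treatment at 37C, 500-1,000 cells/well, read as ATP luminescence with CellTiter-Glo. Primary screens used 11-point (MIPE, 0.78 nM-46 µM) or 8-point (NPC, 0.59 nM-46 µM) final concentrations; follow-up screens used 11-point dilutions.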

Test [6] can be described thus: qHTS of pediatric cancer cell lines to identify multiple opportunities for drug repurposing: Primary screen for Saos-2 cells (AID 1347097). Further: nearly all actives have a fitted effect of over 40% in size. Further: potency means the concentration at half of the fitted maximal effect. Put shortly:
as §1

Test [7] can be described thus: qHTS of pediatric cancer cell lines to identify multiple opportunities for drug repurposing: Primary screen for NB1643 cells (AID 1347099). Further: nearly all actives have a fitted effect of over 50% in size. Further: potency means the concentration at half of the fitted maximal effect. In short, it runs like this: as §1
Test [8] is described as follows: qHTS of pediatric cancer cell lines to identify multiple opportunities for drug repurposing: Primary screen for LAN-5 cells (AID 1347100). Further: potency means the concentration at half of the fitted maximal effect. In short, it runs like this:
as §2

A short description of test [9]: qHTS of pediatric cancer cell lines to identify multiple opportunities for drug repurposing: Primary screen for Rh18 cells (AID 1347102). Further: nearly all actives have a fitted effect of over 65% in size. Further: potency means the concentration at half of the fitted maximal effect. In short, it runs like this: as §2
A short description of test [10]: qHTS of pediatric cancer cell lines to identify multiple opportunities for drug repurposing: Primary screen for MG 63 (6-TG R) cells (AID 1347105). Further: nearly all actives have a fitted effect of over 50% in size. In short, it runs like this:
as §1

Test [11] can be described thus: qHTS of pediatric cancer cell lines to identify multiple opportunities for drug repurposing: Primary screen for control Hh wild type fibroblast cells (AID 1347106).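 Further: series mostly up to about 46 µM; a drop in luminescence marks cytotoxicity and a rise apparent proliferation; nearly all actives have a fitted effect of over 55% in size.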 Put shortly:
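Cells (500-1,000/well) in growth media were settled 5 h at 37 degrees C, then given compounds for 48 h. Viability was read as CellTiter-Glo luminescence. Primary runs used MIPE at 11 points (0.78 nM-46 µM) and NPC at 8 points (0.59 nM-46 µM); follow-ups used 11 points.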

The nature of test [12]: qHTS of pediatric cancer cell lines to identify multiple opportunities for drug repurposing: Primary screen for Rh30 cells (AID 1347107). Further: nearly all actives have a fitted effect of over 75% in size. Further: potency means the concentration at half of the fitted maximal effect. In short, it runs like this: as §2
Test [13] can be described thus: qHTS of pediatric cancer cell lines to identify multiple opportunities for drug repurposing: Primary screen for Rh41 cells (AID 1347108). Further: nearly all actives have a fitted effect of over 70% in size. Further: potency means the concentration at half of the fitted maximal effect. In short, it runs like this: as §1
Test [14] is described as follows: qHTS of pediatric cancer cell lines to identify multiple opportunities for drug repurposing: Primary screen for SK-N-SH cells (AID 1347098). Further: nearly all actives have a fitted effect of over 65% in size. Further: potency means the concentration at half of the fitted maximal effect. In short, it runs like this:
(§3)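 Cells (500-1,000/well) rested 5 h, then received compounds for 48 h; metabolically active cells were measured by CellTiter-Glo luminescence. Final concentrations spanned up to 46 µM (MIPE, 11-point) or 0.59 nM-46 µM (NPC, 8-point) in primary screens, 11-point in follow-ups.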

The nature of test [15]: qHTS of pediatric cancer cell lines to identify multiple opportunities for drug repurposing: Primary screen for BT-12 cells (AID 1347101). Further: nearly all actives have a fitted effect of over 25% in size. Further: potency means the concentration at half of the fitted maximal effect. In short, it runs like this:
as §3

The nature of test [16]: qHTS of pediatric cancer cell lines to identify multiple opportunities for drug repurposing: Primary screen for RD cells (AID 1347104). Further: nearly all actives have a fitted effect of over 55% in size. Further: potency means the concentration at half of the fitted maximal effect. Put shortly: as §1
The nature of test [17]: qHTS of pediatric cancer cell lines to identify multiple opportunities for drug repurposing: Primary screen for OHS-50 cells (AID 1347103). Further: nearly all actives have a fitted effect of over 40% in size. Further: potency means the concentration at half of the fitted maximal effect. In short, it runs like this: as §3
The nature of test [18]: qHTS of pediatric cancer cell lines to identify multiple opportunities for drug repurposing: Confirmatory screen for NB1643 cells (AID 1347109). Further: potency means the concentration at half of the fitted maximal effect; nearly all actives have a fitted effect of over 45% in size. In short, it runs like this:
as §2

A short description of test [19]: qHTS of pediatric cancer cell lines to identify multiple opportunities for drug repurposing: Confirmatory screen for A673 cells (AID 1347110). Further: potency means the concentration at half of the fitted maximal effect; nearly all actives have a fitted effect of over 65% in size. In short, it runs like this:
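qHTS titration format: primary MIPE 0.78 nM-46 µM (11 pts), NPC 0.59 nM-46 µM; confirmation 11 pts. 48 h, CTG luminescence.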

The nature of test [20]: qHTS of pediatric cancer cell lines to identify multiple opportunities for drug repurposing: Confirmatory screen for SK-N-MC cells (AID 1347111).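 Further: potency means the concentration at half of the fitted maximal effect; cells exposed to compound for 48 h before the readout; nearly all actives have a fitted effect of over 70% in size.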 As to conditions: SK-N-MC cell viability. In short, it runs like this: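 SK-N-MC cells at 500-1,000 cells/well in growth media were pre-incubated 5 h, then exposed to compounds at 11-point dilutions for 48 h at 37 degrees C, 5% CO2. Viability was read as CellTiter-Glo luminescence.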

For `OCCN1CCN(CCCN2c3ccccc3C=Cc3ccccc32)CC1`, the Potency entry in test [1], in [2], in test [3], in test [4], in [5] and in test [6] was “inactive” throughout. The Potency result in test [7], in test [8], in test [9], in [10], in test [12] and in [13] was “inactive” throughout. The compound was called inactive in test [11].

On to `Cc1scc2c1N(C(=O)CN1CCN(C)CC1)c1ccccc1NC2=O`, for which the Potency result in [1], in test [2], in [3], in test [4], in test [5] and in test [6] was “inactive” in each case. In addition, the Potency result in test [14], in test [7], in [8], in test [15], in [9] and in test [16] was “inactive” throughout. The Potency entry in test [12] and in test [13] was “inactive” throughout. In test [11], the result was inactive.

Take `CCN(CC)CCNC(=O)c1ccc(NC(C)=O)cc1`: the Potency entry in [1], in test [2], in test [3], in test [4], in [5] and in test [6] was “inactive” each time. Also, the Potency entry in [14], in [7], in test [8], in test [9], in test [17] and in test [16] was “inactive” in each case. Also, the Potency entry in test [10], in test [12] and in test [13] was “inactive” in each case.

Consider `CN(C)C(=O)Oc1cccc([N+](C)(C)C)c1`, for which the Potency result in test [1], in [2], in [3], in [4], in [5] and in test [6] was “inactive” each time. Further, the Potency result in test [14], in [7], in [8], in test [15], in test [9] and in test [17] was “inactive” throughout. The Potency result in test [16], in test [12] and in test [13] was “inactive” each time. Moreover, the call in test [11] was inactive.

Turning to `O=C(O)CCCCCCCC(=O)O`, the Potency entry in test [1], in test [2], in [3], in [4], in [5] and in test [6] was “inactive” in each case. For the same compound, the Potency result in test [14], in test [7], in test [8], in [15], in test [9] and in test [17] was “inactive” each time. For the same compound, the Potency result in test [16], in test [10], in test [12] and in test [13] was “inactive” in each case. The outcome in [11] was inactive.

As for `CC(C)NNC(=O)c1ccncc1`, the Potency entry in test [1], in test [2], in [3], in test [4], in test [6] and in test [14] was “inactive” in each case. Also, the Potency entry in test [7], in test [8], in [15], in [9], in test [17] and in [16] was “inactive” throughout. In addition, the Potency result in [10], in test [12] and in [13] was “inactive” throughout.

Regarding `C[n+]1cc2c3c(ccc2c2ccc4cc5c(cc4c21)OCO5)OCO3`, the Potency in [1] was 1.16 µM (active); in [2], 1.3 µM (active); in [3] it was 2.13 µM (active); in [5], 2.91 µM (active); in test [6], 4.11 µM (active); in test [14], 1.5 µM (active). Also, the Potency was 1.16 µM (active) in test [7]; 1.16 µM (active) in test [8]; 1.69 µM (active) in test [15]; 2.06 µM (active) in test [9]; 2.13 µM (active) in test [17]; 1.84 µM (active) in [16]. Moreover, the Potency in test [12] is 2.59 µM (active); in test [13], 2.59 µM (active); in [18], 1.02 µM (active); in [19] it was 1.15 µM (active); in test [20], 1.29 µM (active).
